Screens deposited in PubChem by several laboratories.
Compounds with a hit are over-represented: about 1.6% of the library has one in this group of screens.
GASC-1 inh = human JMJD2C demethylase inhibition. Q9H3R0. GST-JMJD2C(1-420) H3K9me3 demethylation, DELFIA europium. inhibition, % at 2.35 µM. 330,000 compounds, 0.069% hits;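 active means more than half of a compound's replicate wells show inhibition beyond 50%, single wells judged on their own value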;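 further: signal counts dimethyl H3K9 product captured on neutravidin plate; 0% = median of DMSO wells and 100% = 0.3 times that DMSO median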
VLA-4 inh = inhibition in a human VLA-4 binding assay; VLA-4 expressing cells, ligand binding flow cytometry; inhibition, % (about 7 µM as worked out from the volumes in the protocol); 330,000 compounds, 0.2% hits; in the data active means inhibition above about 50%
Pemphigus Ab inh = human desmoglein-3 autoantibody binding inhibition | DSG3-coupled beads, scFv-anti-DSG3-GFP binding, flow cytometry; active compounds read low | binding (percent of control), % at 10 µM | 310,000 compounds, 0.48% hits | AID 588358;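 active means binding more than 3 SD below its plate's average and above zero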;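 further: hits lower antibody fragment binding to DSG3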
GRK2 aptamer HTS = blocks RNA aptamer binding to human GRK2. P25098. bead flow cytometry, FAM-aptamer displacement from GRK2. inhibition of aptamer binding, % at 10 µM. 330,000 compounds, 0.59% hits;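 active means inhibition of aptamer binding above 40%, roughly 3 SD of noise, on plates passing a quality check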;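 further: median bead fluorescence of bound FAM aptamer so fluorescent compounds give negative values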
PREPL inh = human PREPL enzyme inhibition; Q4J6C6; recombinant PREPL, fluorescence polarization activity-based probe; inhibition, % at 5.96 µM; 320,000 compounds, 0.68% hits; AID 2751;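 further: 0% = enzyme with DMSO and 100% = wells lacking enzyme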
Target sequence (Q4J6C6 whole entry, looked up): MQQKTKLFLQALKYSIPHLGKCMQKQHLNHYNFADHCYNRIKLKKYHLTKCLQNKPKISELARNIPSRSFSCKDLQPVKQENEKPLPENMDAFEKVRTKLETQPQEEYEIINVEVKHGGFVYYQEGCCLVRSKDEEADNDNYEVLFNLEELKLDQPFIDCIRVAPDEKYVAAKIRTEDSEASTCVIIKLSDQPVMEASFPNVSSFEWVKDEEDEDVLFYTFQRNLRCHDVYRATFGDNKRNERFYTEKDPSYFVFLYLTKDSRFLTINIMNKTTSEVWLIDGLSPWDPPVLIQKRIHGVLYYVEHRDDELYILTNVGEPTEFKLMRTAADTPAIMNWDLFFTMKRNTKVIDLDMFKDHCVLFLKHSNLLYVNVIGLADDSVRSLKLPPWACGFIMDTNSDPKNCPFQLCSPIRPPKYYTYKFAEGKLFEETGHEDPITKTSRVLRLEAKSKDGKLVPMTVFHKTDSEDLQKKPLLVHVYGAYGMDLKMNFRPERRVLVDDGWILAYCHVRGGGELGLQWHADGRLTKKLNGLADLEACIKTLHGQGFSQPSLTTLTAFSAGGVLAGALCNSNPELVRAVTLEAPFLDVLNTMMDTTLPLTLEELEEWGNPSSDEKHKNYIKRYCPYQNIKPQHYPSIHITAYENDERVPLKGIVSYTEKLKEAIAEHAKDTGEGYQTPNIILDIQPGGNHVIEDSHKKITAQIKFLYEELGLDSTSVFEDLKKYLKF
PREPL inh cf = human PREPL inhibition, confirmation. 2,000 compounds, 67% hits. inhibition, % at 5.96 µM. recombinant PREPL, fluorescence polarization activity probe. shares compounds with PREPL inh;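 further: 0% = protein with DMSO and 100% = wells lacking protein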
Numbers without * were called inactive; u = inconclusive; x = no result shown. Unless noted, no stated cut-off is given here; in the data, active means inhibition above about 43%; inactive means the rest.

SMILES	GASC-1 inh	VLA-4 inh	Pemphigus Ab inh	GRK2 aptamer HTS	PREPL inh	PREPL inh cf
OCC1C2c3ccccc3C(c3ccccc32)C1CO (stereo not drawn)	-4.6	2.2	118.0	3.0	11.0	x
CC(=O)Nc1ccc(S(=O)(=O)N2CCC(NC(=O)C(Cc3ccccc3F)NC(C)=O)CC2)cc1 (stereo not drawn)	-30.3	x	85.5	x	x	x
CCc1cc(C(=O)N2CCN(c3ncccn3)CC2)sc1C	16.2	7.5	98.8	1.0	-3.6	x
O=C(CCN1CCN(c2ccc(F)cc2)CC1)Nc1ccc(F)cc1	3.6	5.6	u	4.0	14.8	x
CCOc1ccc(CCNC(=O)c2ccc3c(=O)[nH]c4c(C(=O)NC(C)C)sc(=S)n4c3c2)cc1	18.0	-10.2	138.5	2.0	55.4*	78.5*
O=C(O/N=C(\c1ccccc1)c1ccncc1)c1ccccc1Cl	2.3	5.4	101.3	1.0	53.6*	41.8
O=C(N/N=C/c1cc([N+](=O)[O-])ccc1Cl)c1cc(-c2ccccc2)nc2ccccc12	u	-6.9	87.8	0.0	-3.1	x
COc1ccc(CN2C(=O)CS/C2=N/N=C/c2cccs2)cc1	-2.2	3.4	109.2	3.0	12.8	x
COc1ccc(C(=O)Nc2ccc3oc(-c4cccnc4)nc3c2)cc1OC	-7.3	-15.2	103.7	0.0	3.8	x
Cc1[nH]c2ccc(C(=O)NCCN3CCCCCC3)cc2c1C	-5.7	-3.8	116.2	0.0	60.9*	31.9
CCN1CCN(c2cc(C)c3cc(NC(=O)CCC(=O)N4CCN(c5ccccc5)CC4)ccc3n2)CC1	11.4	0.2	99.4	0.0	48.9*	46.9*
CCOc1cc(/C=C2/C(=N)N3C(=NC2=O)SN=C3S(C)(=O)=O)ccc1OC(=O)c1ccco1	8.9	15.7	102.7	0.0	51.8*	71.3*
CC(/C=C/c1ccco1)=N/NC(=O)c1ccc(C)nc1	-18.8	10.4	x	1.0	60.2*	16.6
CCOc1ccc(OCCOCCN2CCOCC2)cc1	10.1	-2.3	68.0	3.0	8.3	x
CC(=O)N1CCN(c2ccc(OC[C@H]3CO[C@](Cn4ccnc4)(c4ccc(Cl)cc4Cl)O3)cc2)CC1	-24.7	32.1	99.0	0.0	60.8*	64.1*
NC(=S)NNc1cccc2cccnc12	15.1	0.0	87.3	2.0	62.5*	27.3
O=C(C[n+]1cc(-c2ccccc2)n2c1CCCCC2)c1ccc(Br)cc1	-6.1	4.7	x	0.0	54.1*	25.8
CCN1C(=O)[C@H]2[C@@H](c3ccc(-c4ccc(OC)cc4)cc3)N3CCC[C@@]3(C(=O)OC)[C@H]2C1=O	-6.3	-13.6	96.8	2.0	46.5*	37.4
Cc1cc(C(=O)N2CCN(c3ccc([N+](=O)[O-])cc3)CC2)c(C)o1	9.0	1.9	u	1.0	26.8	x
Cc1ccc(C(=O)N2CCN(c3ccc(NC(=O)COc4ccccc4C)cc3)CC2)cc1	0.7	0.0	102.9	0.0	51.9*	50.8*
CCOc1cc(/C=C2\C(=N)N3N=C(S(=O)(=O)CC)SC3=NC2=O)ccc1OC(=O)c1ccco1	11.5	3.7	84.2	1.0	38.3	x
Cc1nc2ccccc2n1CC(=O)OCC(=O)NCCc1ccccc1	-6.7	-10.5	102.0	1.0	13.1	x
COc1ccc(Nc2nc(N3CCCC3)c3ccccc3n2)cc1	-5.7	12.3	84.1	0.0	76.8*	62.5*
COc1ccc(C)cc1N(CC(=O)Nc1cccc(N(C)S(C)(=O)=O)c1)S(C)(=O)=O	-7.3	-5.2	100.5	4.0	5.9	x
CC(=O)Nc1ccc(OS(=O)(=O)c2ccc([N+](=O)[O-])cc2)cc1	-4.8	45.0	101.5	3.0	0.9	x
SMILES	GASC-1 inh	VLA-4 inh	Pemphigus Ab inh	GRK2 aptamer HTS	PREPL inh	PREPL inh cf
CCOc1cc(/C=C2\C(=O)N(c3ccc(C(N)=O)cc3)N=C2C)ccc1OC(=O)c1cccs1	7.0	3.6	94.8	0.0	57.5*	90.9*
O=C(NCCc1ccccc1)c1ccc2c(=O)[nH]c3c(C(=O)NCC4CCCO4)sc(=S)n3c2c1 (stereo not drawn)	4.0	1.8	123.6	0.0	93.0*	90.4*
Cc1cc(C)nc(Nc2ccc(N3CCOCC3)cc2)n1	-2.7	31.7	95.7	5.0	8.8	x
c1ccc(-c2nc(N3CCCCCC3)c3ccccc3n2)nc1	-2.2	13.7	115.8	0.0	68.2*	65.2*
Cc1cc([N+](=O)[O-])nn1CC(=O)NCc1ccc(Cl)cc1	2.5	23.5	120.0	3.0	2.5	x
C=C(C)CN(CC)C(=O)CSc1ccc(S(=O)(=O)N2CCN(C)CC2)cn1	x	x	93.2	x	x	x
CC1(C)C(=O)OC(C(=O)c2ccccc2)C(C)(C)C1=O (stereo not drawn)	25.4	-4.4	92.3	0.0	-5.1	x
COc1cc(/C=C(\C#N)C(=O)c2ccc(O)c(O)c2)cc(I)c1O	x	31.9	103.6	4.0	55.8*	24.9
O=C(Cc1ccc(Cl)cc1)Nc1ccc(N2CCN(C(=O)c3ccco3)CC2)c(Cl)c1	9.0	14.8	97.6	2.0	53.6*	47.4*
COc1ccc(CCNC(=O)C(=O)NCC2OCCN2S(=O)(=O)c2ccc(OC)c(OC)c2)cc1OC (stereo not drawn)	-2.7	-16.0	109.3	1.0	7.1	x
O=c1[nH]c2ccc(NCc3ccccc3OCc3ccc(Cl)cc3)cc2[nH]1	1.9	-4.5	99.4	0.0	72.5*	73.1*
CCOC(=O)C1(CCc2ccccc2)CCN(C(=O)C(C)n2cncn2)CC1 (stereo not drawn)	22.4	-1.8	99.5	0.0	9.1	x
O=C(NCc1ccncc1)C1COc2ccccc2O1 (stereo not drawn)	-23.1	-5.3	97.9	0.0	3.5	x
Cc1c(C(=O)N2CCN(c3ccccn3)CC2)sc2ncnc(N3CCN(c4ccccc4)CC3)c12	-6.2	7.1	x	0.0	43.7*	28.5
COc1ccc(/C=N/Nc2cc(C)nc3ccc(Br)cc23)cc1	7.5	13.1	99.1	0.0	55.9*	52.3*
NC1=NC[C@H](Cc2ccccc2)N1CCCCC1CCCCC1	-1.0	11.6	109.4	0.0	-2.3	x
COc1cccc(C2CC(c3ccc(C)cc3)Nc3nc(N)nn32)c1 (stereo not drawn)	1.8	8.4	105.8	0.0	48.9*	50.7*
Cn1c(NC(=O)C[n+]2cc(-c3ccc(Cl)c(Cl)c3)n3c2CCC3)cc(=O)n(C)c1=O	-0.8	13.4	105.2	20.0	60.3*	51.1*
CN(C)c1ccc(NC(=O)c2ccc(COc3cccc(Cl)c3)o2)cc1	-3.3	-3.0	97.3	2.0	57.8*	46.9*
NS(=O)(=O)c1ccc(NC(=O)/C=C/c2ccc(S(=O)(=O)NCc3ccco3)cc2)cc1	0.1	-14.1	156.8	0.0	-11.3	x
CCOC(=O)c1sc(N/N=C/c2cc(Br)c(O)c(OC)c2)nc1C	-5.5	-7.3	105.9	0.0	44.0*	47.8*
COc1ccc(-n2nc3c(N4CCC(C(=O)NCC(C)c5ccccc5)CC4)nnc(C)c3c2C)cc1 (stereo not drawn)	-29.5	-1.8	124.3	0.0	49.7*	42.9
